The list is not random: actives were taken first. Their share in the collection is about 3.7%.
BoNT-A LC inh2 – inhibitors of Botulinum neurotoxin A light chain protease; multiplex microsphere protease substrate cleavage, flow cytometry; inhibition, % at 10 µM; 360,000 compounds, 0.17% hits; further: plate controls were buffer without enzyme for full effect and enzyme alone for no effect
Anthrax LF prot – anthrax lethal factor protease inhibition | P15917 | multiplex microsphere protease cleavage assay, LF | inhibition, % at 10 µM | 360,000 compounds, 0.12% hits | AID 588501; further: plate controls were buffer without enzyme for full effect and enzyme alone for no effect
Target sequence (P15917 whole entry, looked up): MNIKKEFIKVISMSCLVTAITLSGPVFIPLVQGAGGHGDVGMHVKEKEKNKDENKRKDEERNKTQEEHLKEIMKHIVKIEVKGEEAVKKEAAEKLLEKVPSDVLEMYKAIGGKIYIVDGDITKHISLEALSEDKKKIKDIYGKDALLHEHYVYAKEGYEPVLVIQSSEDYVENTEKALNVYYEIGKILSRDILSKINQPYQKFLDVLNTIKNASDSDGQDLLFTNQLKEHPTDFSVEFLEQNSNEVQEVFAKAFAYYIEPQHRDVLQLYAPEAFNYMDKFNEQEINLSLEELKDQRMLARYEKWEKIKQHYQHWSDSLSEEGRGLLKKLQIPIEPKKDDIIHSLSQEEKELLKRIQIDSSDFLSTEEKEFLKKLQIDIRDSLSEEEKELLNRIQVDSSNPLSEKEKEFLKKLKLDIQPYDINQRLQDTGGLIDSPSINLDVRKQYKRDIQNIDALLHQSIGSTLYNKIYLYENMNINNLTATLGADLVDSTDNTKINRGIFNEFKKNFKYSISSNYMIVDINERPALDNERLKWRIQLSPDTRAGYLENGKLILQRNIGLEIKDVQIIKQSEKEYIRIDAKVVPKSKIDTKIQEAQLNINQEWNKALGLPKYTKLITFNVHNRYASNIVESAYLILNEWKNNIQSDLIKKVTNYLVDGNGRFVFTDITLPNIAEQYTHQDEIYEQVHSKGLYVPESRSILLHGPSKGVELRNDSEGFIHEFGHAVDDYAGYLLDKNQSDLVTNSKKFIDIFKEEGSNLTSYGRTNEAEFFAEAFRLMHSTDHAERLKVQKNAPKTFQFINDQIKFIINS
Bead autofluor – counter-screen for toxin protease inhibitors: compound fluorescence; fluorescence intensity (no concentration beside the values); compound autofluorescence counterscreen, microsphere flow cytometry; hits give high values; 360,000 compounds, 3.1% hits; in the data active means fluorescence intensity above about 16000; inconclusive means no clear call, values can overlap the other calls
BoNT F protease – blocks Botulinum neurotoxin F light chain protease; 360,000 compounds, 0.22% hits; AID 588497; Multiplex microsphere protease cleavage assay, flow cytometry; inhibition, % at 10 µM; in the data active means inhibition above about 35%, passing the limit was not always enough; inconclusive means no clear call, values can overlap the other calls; further: plate controls were buffer without enzyme for full effect and enzyme alone for no effect
BJeLR lethal – BJeLR cell viability loss | BJeLR (HRASV12) viability, CellTiter-Glo ATP luminescence, 48 h | 300,000 compounds, 0.17% hits | inhibition, % (no concentration beside the values) | AID 1554; in the data active means inhibition above about 50%; inconclusive means no clear call, values can overlap the other calls
Vc quorum ag – inducers of Vibrio cholerae quorum light production without autoinducers; AID 588436; V. cholerae BH1578 lux reporter, luminescence, 6 h; activation, % at 18.7 µM; 350,000 compounds, 0.16% hits; in the data active means activation mostly above about 9.7%, no sharp cut-off; inconclusive means no clear call, values can overlap the other calls; inactive means mostly below about 3.7%
The depositor's hits bear a star; i = inactive; ? = inconclusive; nt = no result shown. Unless noted, no stated cut-off is given here; in the data, active means inhibition above about 30%; inconclusive means no clear call, values can overlap the other calls; inactive means below that.

SMILES	BoNT-A LC inh2	Anthrax LF prot	Bead autofluor	BoNT F protease	BJeLR lethal	Vc quorum ag
COc1cc(F)ccc1-c1csc(C(O)(c2ccccc2)C(F)(F)F)n1 (stereo not drawn)	-1	-8	3639	-2	nt	-1
CC(C)C[C@@H](CN1CCC[C@H]1CN1C(=O)C(=O)NC[C@@H]1Cc1ccccc1)N1C[C@H](Cc2ccc(O)cc2)N(CC2CCCCCC2)C(=O)C1=O	1	-1	4007	2	nt	nt
COc1ccccc1-c1csc(C(C)(O)c2cccc(F)c2)n1 (stereo not drawn)	0	-4	2847	5	nt	0
CSc1ccc(C(=S)N2CCN(C(c3ccccc3)c3ccccc3)CC2)cc1	-2	-2	25174*	-5	2	i
O=C1C2C3C=CC(CC3)C2S(=O)(=O)C2C3C=CC(CC3)C12 (stereo not drawn)	0	-10	3837	-4	nt	i
O=C(Nc1ccccc1C(F)(F)F)c1cc(S(=O)(=O)N2CCC3(CC2)OCCO3)ccc1F	-1	-1	23758*	-1	-15	-1
O=C1c2cccnc2C(=O)N1C1CCCCC1	2	-1	21393*	2	4	0
CCCCn1nnnc1C1(C)CCC(=O)N1Cc1cccc(F)c1 (stereo not drawn)	1	-2	5922	16	nt	nt
Cc1cc2nc(SCC(=O)Nc3nonc3C)c3c(c2cc1C)CCCC3	?	0	22694*	3	-4	0
CCC1CCc2c(sc(N)c2C(N)=O)C1 (stereo not drawn)	0	3	9918	-2	-1	i
CC1CCCCc2nc3c(c(=O)n21)CCCC3 (stereo not drawn)	0	4	5317	0	nt	nt
CCOC(=O)Cc1c(C)nc2c(C#N)c[nH]n2c1=O	-1	3	23050*	-2	18	-2
CCOC(=O)N1CCN(C(=O)CN(c2cccc(OC)c2)S(C)(=O)=O)CC1	?	4	19270*	4	2	3
Cn1nc(C(F)(F)F)c(/C=N/OC(=O)c2ccccc2)c1SCc1ccc(Cl)cc1	-1	-2	21079*	-1	-6	i
O=C(CNS(=O)(=O)c1ccc(F)cc1)Nc1ccc(C(F)(F)F)cc1	0	-1	16544*	0	-4	0
O=C(NCc1cccc(F)c1)c1[nH]c(C(F)(F)F)nc1-c1ccccc1	0	10	5718	9	nt	nt
CCc1nc2ccc(C(=O)N(C)CCN(C)C)cn2c1N(CC)C(=O)NCCc1ccccc1	0	-8	3807	0	nt	0
O=C(CC1CCCC1)NCCS(=O)(=O)N1CCN(c2ccccc2)CC1	0	4	3125	-1	nt	1
CCn1c(O)c(/C=N/N=C/c2ccccc2)c2ccc(C3=NNC(=O)CC3)cc21	2	-2	22930*	0	-2	i
Cn1c(C(=O)N2CCN(Cc3ccc4c(c3)OCO4)CC2)cc2sccc21	-1	-4	16552*	-1	-1	0
Cc1cccc(-c2ccc3[nH]c4c(c3c2)CCN2C[C@@H]([C@H](C)OC(=O)Nc3ccccc3C)[C@@H](N(C)C(=O)Nc3ccccc3C)C[C@@H]42)c1	1	2	5614	-8	nt	-1
O=c1c2ccccc2nc(N2CCCC2)n1-c1ccc(Cl)cc1	1	2	22940*	-1	2	-2
Cc1ccccc1-n1c(SCC(=O)N2CCOCC2)nc(O)cc1=O	?	0	21580*	-4	-5	i
CCOc1cc(N2CCOCC2)c(OCC)cc1NC(=O)COc1ncnc2ccccc12	-1	-6	19880*	-4	-5	i
Cc1c2c(nc3c(C(=O)NC4CCCC4)cnn13)CCCC2	-2	-5	16888*	-4	0	0
SMILES	BoNT-A LC inh2	Anthrax LF prot	Bead autofluor	BoNT F protease	BJeLR lethal	Vc quorum ag
Cc1cc(O)c(C(C[N+](=O)[O-])c2ccc(Cl)cc2Cl)c(=O)o1 (stereo not drawn)	-7	-4	17730*	-8	-5	i
COc1ccc(N2CCN(C(=O)CSc3nnc(-c4cc5ccccc5cc4O)n3C)CC2)cc1	17	-11	16210*	-15	1	-4
Cc1snc(S(=O)(=O)Cc2c(Cl)cccc2Cl)c1C#N	-3	-1	25224*	-7	-1	i
CCCS(=O)(=O)NC(=O)C1(C)CCN(C(=O)c2ccc3ccccc3n2)C1 (stereo not drawn)	1	3	2993	4	nt	i
CC(NC(=O)c1ccc2c(c1)OCO2)C1CCCO1 (stereo not drawn)	0	0	22158*	1	5	0
Cc1sc2nc(CN3CCCC3)nc(N3CCN(S(=O)(=O)c4cccs4)CC3)c2c1C	?	0	24350*	-4	5	0
COc1cc(C(O)c2nc(-c3cccc(C(F)(F)F)c3)cs2)ccc1F (stereo not drawn)	0	1	3444	-4	nt	i
COC(=O)C1=C(C)Nc2sc(C(N)=O)c(N)c2C1c1ccncc1 (stereo not drawn)	0	-2	1985	-4	8	0
COc1ccc(NC(=O)NCc2ccncc2)c(OC)c1	?	-3	22838*	-5	3	2
O=C(Nc1ccc(Oc2ccccc2)cc1)C1CCCN(c2ncccn2)C1 (stereo not drawn)	3	-4	21093*	7	9	1
C=CCn1c(SCC(N)=O)nnc1-c1cc(Br)ccc1O	?	-4	21322*	-1	-1	1
CN[C@H]1CCc2cc(OC)c(OC)c(OC)c2-c2ccc(N(C)CC(OC)OC)c(=O)cc21	5	4	3759	1	53*	i
O=C(Nc1ccc2c(c1)OCCO2)c1cccc(S(=O)(=O)N2CCOCC2)c1	1	-1	23080*	1	3	1
C[C@@H]1CN([C@@H](C)CO)C(=O)CCCn2nncc2CO[C@@H]1CN(C)S(=O)(=O)c1cccc(F)c1	0	-10	3643	-9	nt	i
C=CCn1c(CNC(=O)c2ccco2)nnc1SCC(=O)Nc1cccc(Br)c1	-2	0	24230*	-2	-4	0
O=C(Cn1c(=O)n(CC(=O)N2CCCCC2)c(=O)c2sccc21)NCc1ccccc1	-1	-2	5127	6	8	i
CCCCSc1cc(=O)n(-c2ccccc2)nc1C(=O)OCC	-2	0	23302*	-4	-16	i
O=C(N/N=C/c1ccc(-c2ccc(S(=O)(=O)Nc3ncccn3)cc2)o1)c1cc2ccccc2cc1O	0	3	3223	6	0	i
CC1CCCN(c2nc3c(c(=O)n(C)c(=O)n3C)n2CCSc2nc3ccccc3s2)C1 (stereo not drawn)	1	-4	20318*	1	-9	-6
Cc1[nH]c(=O)c(C#N)c2c1CSC(C)(C)C2	-1	-4	11326	2	-16	i
O=C(NCc1ccco1)c1cc(C(=O)C2CC2)c[nH]1	?	1	21145*	-3	-14	i
Cc1ccccc1-c1ccc(=O)n(CC(=O)Nc2ccc(N3CCOCC3)cc2)n1	?	-2	20524*	-1	-4	i
CCOC(=O)C1=C(C)C(c2ccccc2O)NC(=O)N1 (stereo not drawn)	2	0	19487*	2	-6	0

Compound activity: PubChem BioAssay, several laboratories
